SMILES strings stand for the structures. Screen size: about 310,000 compounds; about 3,900 (1.3%) were called active.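 Rule for the calls: active = compounds whose thallium flux B-score, printed positive for inhibition, exceeds three library SD while starting fluorescence stays within three; inactive = the rest.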 Shown is part of a subset that was picked to be rich in actives.

The target of this experiment is Potassium voltage-gated channel subfamily KQT member 1 (Homo sapiens) (UniProt P51787). In words: KCNQ1 potassium current blockers – cell-based, thallium flux, high-throughput, primary screen (AID 2642).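 Note: channel opened by potassium depolarization with thallium stimulus after 20 min compound exposure.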 Conditions: CHO-K1 KCNQ1, FluxOR thallium flux fluorescence, at 10 µM; stronger effect = higher value.
Chain of Potassium voltage-gated channel subfamily KQT member 1 (Homo sapiens) (P51787 whole entry, looked up): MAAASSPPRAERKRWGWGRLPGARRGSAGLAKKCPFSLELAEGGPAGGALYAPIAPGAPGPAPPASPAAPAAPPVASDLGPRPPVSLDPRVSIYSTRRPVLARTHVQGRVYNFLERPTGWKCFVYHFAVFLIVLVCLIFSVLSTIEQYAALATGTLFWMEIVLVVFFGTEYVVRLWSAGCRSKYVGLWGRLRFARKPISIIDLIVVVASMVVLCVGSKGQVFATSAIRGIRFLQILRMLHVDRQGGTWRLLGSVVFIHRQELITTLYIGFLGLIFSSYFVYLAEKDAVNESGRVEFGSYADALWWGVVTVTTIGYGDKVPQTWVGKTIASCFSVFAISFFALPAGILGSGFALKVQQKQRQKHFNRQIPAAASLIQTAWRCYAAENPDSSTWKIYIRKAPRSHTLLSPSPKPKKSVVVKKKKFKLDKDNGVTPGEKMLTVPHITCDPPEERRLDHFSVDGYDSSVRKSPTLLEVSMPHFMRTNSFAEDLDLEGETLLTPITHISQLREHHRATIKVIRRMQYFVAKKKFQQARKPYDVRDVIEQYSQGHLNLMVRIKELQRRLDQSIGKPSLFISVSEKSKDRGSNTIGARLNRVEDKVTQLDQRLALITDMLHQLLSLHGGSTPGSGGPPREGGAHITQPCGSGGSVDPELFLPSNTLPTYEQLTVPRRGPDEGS
In the case of `COC1=CCC2([N+](=O)[O-])CN(CC(=O)O)CC1([N+](=O)[O-])C2` (stereo not drawn), the B-score entry was “inactive”.
For `O=C(NC1CC1)C1=C[C@H](c2c[nH]c3ccccc23)C[C@H](OCc2ccc(CO)cc2)O1`, the B-score entry is “inactive”.
In the case of `N#CC1=C(SCc2ccccc2)NC(=O)C(C#N)C12CCCC2` (stereo not drawn), the B-score result is “inactive”.
For `CCC(=O)Nc1nc(C)c(C(=O)Nc2cccc(Cl)c2)s1` the value was “inactive”.
The result for `O=C(NNC(=O)c1cc(-c2ccccc2Cl)nc2ccccc12)c1csc(N2CCOCC2)n1` reads “inactive”; that for `CCOC(=O)c1cnc(SC)nc1Sc1ccc(Cl)cc1Cl`, 6 (active); that for `Cc1cc(C)c(NC(=O)C[N+](C)(C)CC(O)COc2cccc3ccccc23)c(C)c1` (stereo not drawn), “inactive”.
As for `CCOC(=O)c1[nH]ncc1CN1CCCC(C(=O)c2ccc(OC)cc2C)C1` (stereo not drawn), the B-score entry was “inactive”.
The result for `O=C(Nc1ccc(Cl)cc1)Nc1ccc(Oc2cccnc2)nc1` reads 8 (active); that for `COc1ccc(NC(=O)CNC(=O)Cn2ccc3ccccc3c2=O)c(OC)c1`, “inactive”; that for `O=C(c1cc(COc2ccc(F)c(F)c2)on1)N1CCOCC1`, “inactive”.
`Cc1ccccc1C(=O)OC1OC(=O)C(Cl)=C1Nc1ccccc1` (stereo not drawn): the B-score is 11 (active).
For `CC(C)CNc1ncnc2c1cnn2Cc1ccc(Cl)cc1` the value was “inactive”; for `CCCN1C(=O)C(Cc2nc3ccccc3c(=O)n2-c2ccccc2)c2cc(C)ccc21` (stereo not drawn), “inactive”; for `CCOc1ccc2ccccc2c1/C=N/NC(=O)c1c(C)cc(C)[nH]c1=O`, “inactive”.
As for `FC(F)(F)c1cccc(NC(=S)Nc2cccc(Cl)c2)c1`, the B-score was 18 (active).
As to `COc1cccc(/C=N/Nc2ncc(C(F)(F)F)cc2Cl)c1O`, the B-score entry was “inactive”.
Turning to `C=CCc1c(C)nc2cc(-c3ccccc3)[nH]n2c1=O`, the B-score entry is “inactive”.
The result for `Cn1nc(-c2ccccc2)c(CO)c1Sc1ccccc1` reads “inactive”; that for `CN1CCN(CCCNC(=O)c2ccc(/C=C3\Oc4ccccc4N(Cc4ccc(Cl)cc4)C3=O)cc2)CC1`, “inactive”.
As to `CC(C(=O)NCC1CCCCC1)N(C)Cc1cccc(Cl)c1` (stereo not drawn), the B-score is 8 (active).
`COc1ccc(C)cc1NC(=O)Nc1ccccc1SC`: the B-score result was “inactive”.
The result for `NC(=O)c1ccc(NC(=O)COC(=O)c2c3c(nc4ccccc24)/C(=C\c2ccc4c(c2)OCO4)CCC3)cc1` reads 7 (active); that for `Cc1ccccc1NC(=O)NCc1ccco1`, “inactive”; that for `COc1ccc(CCNS(=O)(=O)c2cccc([N+](=O)[O-])c2)cc1`, “inactive”.
`Cc1occc(=O)c1OCc1ccc(F)cc1`: the B-score result was “inactive”.
The result for `COC(=O)c1ccc(NCC(=O)c2ccccc2)cc1` reads “inactive”.
As for `N#Cc1ccc(CSc2ncccn2)cc1`, the B-score entry was “inactive”.
The result for `COCc1cc(C)nc2sc3c(=O)n(-c4cccc5ccccc45)nnc3c12` reads “inactive”.
For `Cc1cc(CNC(=O)c2cccc([N+](=O)[O-])c2)c2ccccc2n1` the value was “inactive”; for `O=S(=O)(Nc1ccccc1Br)c1cccs1`, “inactive”.
The result for `CCCC(C)C(=O)Nc1ccc(NC(C)=O)cc1` (stereo not drawn) reads “inactive”.
For the compound `Cc1cccc(NC(=S)Nc2ccc(Cl)c(Cl)c2)c1`, the B-score is 7 (active).
Regarding `CCCCCC(O)c1cccc(OCc2ccc3ccccc3n2)c1` (stereo not drawn), the B-score was 6 (active).
For `CC(=O)N1CCCc2cc(S(=O)(=O)N3CCCC(C(=O)NCc4ccc(Cl)cc4)C3)ccc21` (stereo not drawn) the value was “inactive”.
The result for `COc1cccc(NC(=O)[C@H](Cc2c[nH]c3ccccc23)NC(=O)[C@@H]2Cc3ccccc3CN2)c1` reads “inactive”.
As for `CCC(C)(C)NC(=O)/C=C/c1cc(OC)c(OC)c(S(=O)(=O)N2CCc3ccccc32)c1`, the B-score result was “inactive”.
The result for `COc1cnc(-c2ccccn2)nc1Oc1ccc(C(C)(C)C)cc1` reads “inactive”.
